In the supplement of paper PMC6555819 one finds PBM binding z-score data, which are given here for eight sequences.

Holding throughout (assay): PBM binding z-score (relative to random genomic background probes); higher = stronger binding; sequences stand for … in GC…GCGATTGACAGCGTAGAATGAAGG
In assay [1] the test system is FXR:RXRa (NR concentration 270 nM, RXRa partner concentration 90 nM). In short, it runs like this: (§1)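 Regression normalization was applied to scanned fluorescence from custom Agilent 4×180K protein-binding microarrays. Before scanning, arrays were incubated 1 h with ligand-free nuclear receptor dimers, and binding was detected with antibodies against each partner (one per run). Binding z-scores use the random background probes as reference.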

The subject of assay [2] is LXRa:RXRa (NR concentration 270 nM, RXRa partner concentration 90 nM). In short, it runs like this:
as §1

Assay [3] relates to LXRa homodimer (NR concentration 270 nM). The method, boiled down:
as §1

For assay [4], the system named is LXRb homodimer (NR concentration 270 nM). The method, boiled down: as §1
Assay [5] concerns PPARa:RXRa (NR concentration 270 nM, RXRa partner concentration 90 nM). In short, it runs like this: as §1
Assay [6] relates to PPARg:RXRa (NR concentration 180 nM, RXRa partner concentration 90 nM). In short, it runs like this:
as §1

For assay [7], the system named is PPARg:RXRa 270nM:90nM, anti-RXR (NR concentration 270 nM, RXRa partner concentration 90 nM). In short, it runs like this: as §1
The subject of assay [8] is PPARg:RXRa 30nM:10nM, anti-RXR (NR concentration 30 nM, RXRa partner concentration 10 nM). The method, boiled down: as §1
Assay [9] relates to PPARg:RXRa 90nM:30nM, anti-RXR (NR concentration 90 nM, RXRa partner concentration 30 nM). In short, it runs like this:
as §1

Assay [10] has as its system PPARg:RXRa DBDmut IVT, anti-RXR (DBD mutation: RXRa K156A/R161A, NR concentration 270 nM, RXRa partner concentration 90 nM). The method, boiled down:
as §1

The test system of assay [11] is PPARg:RXRa IVT, anti-PPARg (NR concentration 270 nM, RXRa partner concentration 90 nM). In short, it runs like this:
as §1

Assay [12] deals with PPARg DBDmut:RXRa IVT, anti-PPARg (DBD mutation: PPARg1 K132A/R137A, NR concentration 270 nM, RXRa partner concentration 90 nM). In short, it runs like this:
as §1

Assay [13] concerns PPARg DBDmut IVT, anti-PPARg (DBD mutation: PPARg1 K132A/R137A, NR concentration 270 nM). In short, it runs like this:
as §1

For assay [14], the system named is PPARg homodimer (NR concentration 180 nM). The method, boiled down: as §1
Assay [15] has as its system PXR:RXRa (NR concentration 270 nM, RXRa partner concentration 90 nM). The method, boiled down:
as §1

The subject of assay [16] is PXR homodimer (NR concentration 270 nM). The method, boiled down:
as §1

Assay [17] deals with RARa:RXR (NR concentration 270 nM, RXRa partner concentration 90 nM). In short, it runs like this:
as §1

Assay [18] concerns RARa homodimer (NR concentration 270 nM). The method, boiled down:
as §1

Assay [19] has as its system RARb:RXRa (NR concentration 270 nM, RXRa partner concentration 90 nM). The method, boiled down: as §1
The subject of assay [20] is LXRb:RXRa (NR concentration 270 nM, RXRa partner concentration 90 nM). The method, boiled down: as §1

CCTAGTTGGTCAGGAAGTCACACACCGGATATGA: the PBM binding z-score in assay [1] came out at 0.197; in assay [2], 0.331; in assay [3], 0.553; in [4], 0.257; in [5] it was 0.239; in assay [6], 0.696. Moreover, the PBM binding z-score was 0.592 in assay [7]; 0.308 in assay [8]; 0.322 in assay [9]; 0.63 in assay [10]; 0.621 in [11]; -0.0162 in assay [12]. The PBM binding z-score turned out to be 0.0813 in assay [13]; 1.03 in assay [14]; 0.246 in [15]; 0.549 in [16]; 0.014 in assay [17]; 1.63 in assay [18]. The sequence further displayed a PBM binding z-score in assay [19] of 0.892.
With CTATGTAGGTTAAGGGGGTCATTGAGTTTGAAAG, the PBM binding z-score in assay [1] was found to be 5.19; in assay [2] it was 4.98; in assay [3], 2.68; in assay [20] it was 6.12; in [6], 8.96; in assay [7], 7.92. In addition, the PBM binding z-score in assay [8] worked out at 5.98; in assay [9] it was 8.13; in assay [10], 7.65; in [11] it was 7.94; in assay [14], 3.37; in assay [15], 6.54. In addition, the PBM binding z-score in [16] was determined as 12.9; in assay [17] it was 6.15; in [18] it was 1.4; in assay [19], 3.78.
On to AGTCAAAGTTCATCAAGGTAACGTAAGATATGCT, for which the PBM binding z-score in assay [1] was 6.08; in [2], 5.78; in assay [3], 4.24; in [4], 1.31; in assay [5] it was 4.64; in assay [6], 6.46. The PBM binding z-score in assay [7] amounted to 6.38; in assay [8] it was 3.52; in assay [9], 5.75; in assay [10], 0.277; in assay [11], 3.34; in assay [12], 1.59. Also, the PBM binding z-score in [13] came to 1.26; in assay [14], 3.05; in [15], 5.4; in [16], 9.31; in assay [17], 4.3; in assay [18], 2.24. For the same sequence, the PBM binding z-score in [19] stood at 4.9.
For the sequence AGAGTGAGGTTACCAAAGATCAGGGAAACGCTTG, the PBM binding z-score in assay [1] was 2.09; in assay [2], 6.39; in assay [3], 0.104; in [4], 0.461; in assay [5] it was 3.01; in assay [6], 1.54. Also, the PBM binding z-score is 1.63 in [7]; 0.448 in assay [8]; 1.15 in assay [9]; 1.07 in assay [10]; 1.49 in [11]; -0.228 in [12]. The PBM binding z-score is -0.0667 in [13]; 0.744 in assay [14]; 1.7 in [15]; 0.558 in [16]; 1.97 in assay [17]; 0.667 in assay [18]. Also, the PBM binding z-score in [19] was found to be 2.48.
Consider ACTTACGGGTCAACGACGTTATAGCACGCGTATA, for which the PBM binding z-score in [1] is 6.03; in assay [2] it was 3.91; in assay [3] it was 0.144; in assay [4], 0.83; in [5], 5.66; in [6] it was 5.3. The PBM binding z-score turned out to be 5.09 in [7]; 1.83 in assay [8]; 3.59 in assay [9]; 3.06 in assay [10]; 3.74 in assay [11]; 1.35 in [12]. Moreover, the PBM binding z-score in [13] is 0.774; in assay [14], 1.67; in assay [15] it was 3.19; in assay [16], -0.178; in assay [18], 0.684; in [19] it was 4.07.
With ACTCGGGGGACAAAGGTCAGAGCTACGCCAGTGA, the PBM binding z-score in assay [1] is 5.78; in assay [2], 5.7; in [3], 2.14; in [4] it was 5.96; in assay [5], 6.14; in assay [6], 9.31. In addition, the PBM binding z-score is 8.33 in [7]; 8.12 in assay [8]; 9.68 in [9]; 2.49 in [10]; 5.75 in assay [11]; 7.4 in assay [12]. For the same sequence, the PBM binding z-score in assay [13] stood at 7.53; in assay [14], 5.43; in assay [15], 5.36; in assay [16], 1.26; in assay [17], 6.35; in [18], 2.37. The PBM binding z-score in assay [19] was 4.91.
Regarding CGTCAAAGTTAAAGGTAACGTAACAGAAAGCAGC, the PBM binding z-score in [1] was 0.0396; in assay [2] it was 0.253; in [3], -0.0511; in [4], -0.0705; in assay [5], 1.46; in assay [6] it was 1.59. Besides, the PBM binding z-score in [7] came out at 2.59; in assay [8] it was 0.527; in [9], 1.65; in assay [10] it was 0.379; in assay [11], 1.17; in assay [12] it was 0.513. In addition, the PBM binding z-score in assay [13] is 0.594; in assay [14], 0.332; in [15] it was 0.394; in assay [16], 0.0362; in [17], 0.981; in [18], 0.438. This sequence also returned a PBM binding z-score in [19] of 1.02.
Take AATACAGGGTGATCGTAGGCCAGAGTACGCACAG: the PBM binding z-score is -0.0324 in [1]; 0.162 in assay [2]; -0.234 in [3]; -0.0404 in assay [4]; 0.576 in [5]; 1.2 in [6]. Besides, the PBM binding z-score in [7] turned out to be 0.407; in [8] it was 0.131; in [9], 0.149; in assay [10], 0.342; in assay [11] it was 1.51; in [12] it was 0.927. The PBM binding z-score turned out to be 0.662 in assay [13]; 0.342 in [14]; 0.0587 in assay [15]; 0.139 in assay [16]; 0.29 in assay [17]; 0.275 in [18]. Further, the PBM binding z-score in [19] came out at 0.432.
